Assay results as given in PubChem BioAssay (Tox21).
Several values for one entry are separate records, joined by “and”; a condition that tells them apart may be missing. Identical values can stand only once. Inconclusive results are not listed. Activity calls are given as the source filed them. Calls follow the shape of the dose curve; as a rule, active = well fitted curve in the direction sought with a large enough effect in the repeat runs; inconclusive = weak or mixed curves; inactive = no such curve, though single readings can be large; an effect the other way counts as inactive or inconclusive.

How the values were obtained:
[1] = qHTS RealTime-Glo MT Cell Viability Assay in HepG2 cells - 40 hour (AID 1224870); also: nearly all actives have a fitted effect of over 50% in size
In short: (§1)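 HepG2 cells mixed with RealTime-Glo MT reagents (NanoLuc plus cell-permeant prosubstrate) were seeded at 600 cells/well, incubated 5 h at 37 C/5% CO2, then pinned with compounds in DMSO; nonlytic luminescence tracked viability during 40 h treatment.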

[2] = A CellTox Green Cytotoxicity Assay to monitor cytotoxicity in HEK293 cells - 40 hour (AID 1224871); also: nearly all actives have a fitted effect of over 45% in size
In short: (§2)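 Nonlytic real-time cytotoxicity: HEK293 + CellTox Green reagent plated, 5 h preincubation, pintool compound addition (23 nL in DMSO), 37 C for 40 h, fluorescence measured at successive time points.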

[3] = qHTS RealTime-Glo MT Cell Viability Assay in HEK293 cells - 16 hour (AID 1224872); also: top concentration of the series differs between compounds; nearly all actives have a fitted effect of over 50% in size
In short: (§3)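 Assay medium contained NanoLuc luciferase plus cell-permeant prosubstrate, added with HEK293 cells at 600 cells/well. After 5 h at 37 C/5% CO2 compounds were added; plates stayed at 37 C for 40 h with serial luminescence reads.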

[4] = qHTS RealTime-Glo MT Cell Viability Assay in HepG2 cells - 8 hour (AID 1224873); also: nearly all actives have a fitted effect of over 55% in size
In short: as §1

[5] = qHTS RealTime-Glo MT Cell Viability Assay in HEK293 cells - 40 hour (AID 1224874); conditions: RealTime-Glo luminescence; max response: stronger effect = lower value; also: nearly all actives have a fitted effect of over 50% in size
In short: (§4)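 Cells were seeded together with NanoLuc luciferase and a prosubstrate that viable cells reduce to a luciferase substrate. After a 5 h incubation at 37 C/5% CO2, compounds were added and luminescence was measured repeatedly during 40 h of treatment.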

[6] = A CellTox Green Cytotoxicity Assay to monitor cytotoxicity in HEK293 cells - 24 hour (AID 1224875); also: series mostly up to about 77 µM; nearly all actives have a fitted effect of over 45% in size
In short: as §2

[7] = A CellTox Green Cytotoxicity Assay to monitor cytotoxicity in HepG2 cells - 16 hour (AID 1224876); also: nearly all actives have a fitted effect of over 45% in size
In short: (§5)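 Read-out is fluorescence of a cyanine dye excluded from live cells that stains DNA of dead HepG2 cells, with signal proportional to cytotoxicity. Plates were read at 0, 8, 16, 24, 32 and 40 h after compound addition.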

[8] = qHTS RealTime-Glo MT Cell Viability Assay in HepG2 cells - 32 hour (AID 1224877); also: nearly all actives have a fitted effect of over 55% in size
In short: (§6)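 qHTS, HepG2, 600 cells/well, RealTime-Glo (NanoLuc + prosubstrate) added with cells; 5 h preincubation; DMSO compound addition; 37 C; luminescence at 0/8/16/24/32/40 h.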

[9] = A CellTox Green Cytotoxicity Assay to monitor cytotoxicity in HepG2 cells - 24 hour (AID 1224878); also: nearly all actives have a fitted effect of over 45% in size
In short: as §5

[10] = A CellTox Green Cytotoxicity Assay to monitor cytotoxicity in HepG2 cells - 40 hour (AID 1224879); also: nearly all actives have a fitted effect of over 40% in size
In short: as §5

[11] = qHTS RealTime-Glo MT Cell Viability Assay in HEK293 cells - 0 hour (AID 1224880)
In short: as §4

[12] = A CellTox Green Cytotoxicity Assay to monitor cytotoxicity in HEK293 cells - 32 hour (AID 1224881); also: nearly all actives have a fitted effect of over 40% in size
In short: as §2

[13] = A CellTox Green Cytotoxicity Assay to monitor cytotoxicity in HepG2 cells - 0 hour (AID 1224882); also: nearly all actives have a fitted effect of over 35% in size
In short: as §5

[14] = A CellTox Green Cytotoxicity Assay to monitor cytotoxicity in HepG2 cells - 32 hour (AID 1224883); also: nearly all actives have a fitted effect of over 50% in size
In short: as §5

[15] = A CellTox Green Cytotoxicity Assay to monitor cytotoxicity in HEK293 cells - 8 hour (AID 1224884); also: nearly all actives have a fitted effect of over 35% in size
In short: as §2

[16] = qHTS RealTime-Glo MT Cell Viability Assay in HepG2 cells - 16 hour (AID 1224885); also: nearly all actives have a fitted effect of over 50% in size
In short: as §6

[17] = qHTS RealTime-Glo MT Cell Viability Assay in HEK293 cells - 24 hour (AID 1224886)
In short: as §3

[18] = qHTS RealTime-Glo MT Cell Viability Assay in HEK293 cells - 8 hour (AID 1224887)
In short: as §4

[19] = A CellTox Green Cytotoxicity Assay to monitor cytotoxicity in HEK293 cells - 16 hour (AID 1224888); also: nearly all actives have a fitted effect of over 35% in size
In short: as §2

[20] = qHTS RealTime-Glo MT Cell Viability Assay in HepG2 cells - 0 hour (AID 1224889); also: nearly all actives have a fitted effect of over 50% in size
In short: as §6
% is scaled to controls: 0 for no effect and ±100 for the full control effect.

COc1ccc(C)cc1N
inactive: outcome [1] | Potency [2] | Potency [3] | Potency [4] | max response [5] 3.89% and 7.66% | Potency [6] | outcome [7] | outcome [8] | Potency [9] | Potency [10] | outcome [11] | Potency [12] | outcome [13] | Potency [14] | outcome [15] | Potency [16] | Potency [17] | Potency [18] | Potency [19] | Potency [20]

CCOCC(=O)O
inactive: outcome [1] | Potency [2] | Potency [3] | Potency [4] | max response [5] -1.6% and 8.63% | Potency [6] | outcome [7] | outcome [8] | Potency [9] | Potency [10] | outcome [11] | Potency [12] | outcome [13] | Potency [14] | outcome [15] | Potency [16] | Potency [17] | Potency [18] | Potency [19] | Potency [20]

CCNC(=S)NCC
inactive: outcome [1] | Potency [2] | Potency [3] | Potency [4] | max response [5] -2.25% and -1.34% | Potency [6] | outcome [7] | outcome [8] | Potency [9] | Potency [10] | outcome [11] | Potency [12] | outcome [13] | Potency [14] | outcome [15] | Potency [16] | Potency [17] | Potency [18] | Potency [19] | Potency [20]

NCCNCCN
inactive: outcome [1] | Potency [2] | Potency [3] | Potency [4] | max response [5] -1.22% and 0.475% | Potency [6] | outcome [7] | outcome [8] | Potency [9] | Potency [10] | outcome [11] | Potency [12] | outcome [13] | Potency [14] | outcome [15] | Potency [16] | Potency [17] | Potency [18] | Potency [19] | Potency [20]

COCCCN
inactive: outcome [1] | Potency [2] | Potency [3] | Potency [4] | max response [5] 3.35% and 3.08% | Potency [6] | outcome [7] | outcome [8] | Potency [9] | Potency [10] | outcome [11] | Potency [12] | outcome [13] | Potency [14] | outcome [15] | Potency [16] | Potency [17] | Potency [18] | Potency [19] | Potency [20]

CNC(=O)Oc1ccc2c(c1)[C@]1(C)CCN(C)[C@@H]1N2C
inactive: outcome [1] | Potency [2] | Potency [3] | Potency [4] | max response [5] 4.52% and 8.75% | Potency [6] | outcome [7] | outcome [8] | Potency [9] | Potency [10] | outcome [11] | Potency [12] | outcome [13] | Potency [14] | outcome [15] | Potency [16] | Potency [17] | Potency [18] | Potency [19] | Potency [20]

CCO[Si](CCCN)(OCC)OCC
inactive: outcome [1] | Potency [2] | Potency [3] | Potency [4] | max response [5] -7.12% and 0.455% | Potency [6] | outcome [7] | outcome [8] | Potency [9] | Potency [10] | outcome [11] | Potency [12] | outcome [13] | Potency [14] | outcome [15] | Potency [16] | Potency [17] | Potency [18] | Potency [19] | Potency [20]

CCOCCOCCOCCO
inactive: outcome [1] | Potency [2] | Potency [3] | Potency [4] | max response [5] 3.42% and 9.26% | Potency [6] | outcome [7] | outcome [8] | Potency [9] | Potency [10] | outcome [11] | Potency [12] | outcome [13] | Potency [14] | outcome [15] | Potency [16] | Potency [17] | Potency [18] | Potency [19] | Potency [20]

NCCCCCCN
inactive: outcome [1] | Potency [2] | Potency [3] | Potency [4] | max response [5] -0.521% and 1.93% | Potency [6] | outcome [7] | outcome [8] | Potency [9] | Potency [10] | outcome [11] | Potency [12] | outcome [13] | Potency [14] | outcome [15] | Potency [16] | Potency [17] | Potency [18] | Potency [19] | Potency [20]

O=C(O)CCCCCCCCC(=O)O
inactive: outcome [1] | Potency [2] | Potency [3] | Potency [4] | max response [5] 1.05% and 1.59% | Potency [6] | outcome [7] | outcome [8] | Potency [9] | Potency [10] | outcome [11] | Potency [12] | outcome [13] | Potency [14] | outcome [15] | Potency [16] | Potency [17] | Potency [18] | Potency [19] | Potency [20]

CC(C)(C#N)c1cc(Cn2cncn2)cc(C(C)(C)C#N)c1
inactive: outcome [1] | Potency [2] | Potency [3] | Potency [4] | max response [5] 0.713% and 4.85% | Potency [6] | outcome [7] | outcome [8] | Potency [9] | Potency [10] | outcome [11] | Potency [12] | outcome [13] | Potency [14] | outcome [15] | Potency [16] | Potency [17] | Potency [18] | Potency [19] | Potency [20]

CC(C)CC(C)O (stereo not given)
inactive: outcome [1] | Potency [2] | Potency [3] | Potency [4] | max response [5] 6.34% and 7.03% | Potency [6] | outcome [7] | outcome [8] | Potency [9] | Potency [10] | outcome [11] | Potency [12] | outcome [13] | Potency [14] | outcome [15] | Potency [16] | Potency [17] | Potency [18] | Potency [19] | Potency [20]

O=C1c2ccccc2CCc2ccccc21
inactive: outcome [1] | Potency [2] | Potency [3] | Potency [4] | max response [5] -14.3% and 0.842% | Potency [6] | outcome [7] | outcome [8] | Potency [9] | Potency [10] | outcome [11] | Potency [12] | outcome [13] | Potency [14] | outcome [15] | Potency [16] | Potency [17] | Potency [18] | Potency [19] | Potency [20]
